About 800 (1.6%) of roughly 50,000 compounds showed an effect of 50% or more. Shown is part of a subset that was picked to be rich in strong results.
The compounds below were run against Bcl-2-like protein 10 (Homo sapiens) (UniProt Q9HD36) (assay: Phenotype converters, Bcl-B/TR3 peptide binding displacement, primary biochemical FP (AID 1240;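 note: 0% = Bcl-B with tracer peptide and DMSO and 100% = tracer peptide lacking Bcl-B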)). Settings: GST-Bcl-B / FITC-TR3 peptide fluorescence polarization; stronger effect = higher value; compound at 3.75 mg/L.
Chain of Bcl-2-like protein 10 (Homo sapiens) (Q9HD36 whole entry, looked up): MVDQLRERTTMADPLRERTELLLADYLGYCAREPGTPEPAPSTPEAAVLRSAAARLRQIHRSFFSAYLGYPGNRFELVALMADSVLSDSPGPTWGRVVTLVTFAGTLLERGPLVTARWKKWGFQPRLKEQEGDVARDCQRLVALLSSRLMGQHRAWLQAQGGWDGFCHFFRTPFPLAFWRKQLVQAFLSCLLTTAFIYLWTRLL

Compound | displacement
O=C(O)c1ccc(Cl)c(-c2ccc(C=C3C(=O)c4ccccc4C3=O)o2)c1 | 99.1%
O=C(O)CCCCCN1C(=O)C(O)=C(C(=O)/C=C/c2ccccc2)C1c1ccc([N+](=O)[O-])cc1 (centres undefined) | -4.6%
CCOC(=O)C1=C(C)N=c2s/c(=C\c3cccc(OC)c3O)c(=O)n2C1c1ccccc1 (centres undefined) | -0.2%
CN1CCN(Cc2c(O)ccc3cc(-c4nc5ccccc5s4)c(=O)oc23)CC1 | 121%
CCn1c(O)c(/C=N/N=C2CCCC2)c2ccc(C3=NNC(=O)CC3)cc21 | 45.9%
O=C(Nc1ccccc1)c1ccccc1N=Cc1ccc(C=Nc2ccccc2C(=O)Nc2ccccc2)cc1 | 121%
COc1ccccc1N1C(=O)c2cccc3c(Cl)ccc(c23)C1=O | 22.2%
Cc1ccc(N2C(=O)NC(=O)/C(=C\c3ccc(-c4ccc([N+](=O)[O-])cc4Cl)o3)C2=O)cc1 | 87.2%
COc1ccc(/C=C/C(=O)c2cccc([N+](=O)[O-])c2)cc1 | 14.9%
COc1ccc(NC(=O)CSCCc2ccccn2)c([N+](=O)[O-])c1 | 10.5%
CCO/C=C1\C(=O)N(CC)c2ccccc21 | 19.1%
Cc1ccc(C(=O)N/C(=C/c2ccc(Br)cc2)C(=O)NN)cc1 | -31.6%
O=C1OC(c2ccccc2F)=N/C1=C\c1cccc([N+](=O)[O-])c1 | 9.9%
O=[N+]([O-])c1ccccc1-c1ccc(/C=N/n2cnnc2)o1 | 8.8%
COc1ccc(C(=O)N=Nc2c(O)[nH]c3c(C)cc(Br)cc23)cc1 | 3%
Cc1cc(C=C2C(=O)NC(=S)NC2=O)c(C)n1-c1ccc(N2CCOCC2)cc1 | 22.3%
CCOc1ccccc1C1Nc2ccccc2NC2=C1C(=O)CC(c1ccc(OC)c(OC)c1)C2 (centres undefined) | 11.3%
Nc1sc(=S)nc2sc3c(c12)CCN(Cc1ccccc1)C3 | 74%
Cc1cccc(N2C(=O)Cn3c2nc2c3c(=O)n(C)c(=O)n2C)c1 | -5.8%
COc1ccc(CNC(=O)Cc2ccc(Br)cc2)cc1 | 0%
COc1ccc(/C=C2/SC(=S)N(CCc3ccccc3)C2=O)cc1OC | 105%
CCOC(=O)C(=O)Nc1ccc(S(=O)(=O)Nc2nccc(C)n2)cc1 | 27.4%
O=C(/C=C/c1ccc([N+](=O)[O-])cc1)Nc1ccc(F)cc1 | -2.7%
O=C(Nc1ccc2nn(-c3ccc(Cl)cc3)nc2c1)c1ccccc1I | 7.4%
CCC(=O)Nc1ccc2oc(-c3ccccc3Br)nc2c1 | 8.7%
Cc1ccccc1OCC(=O)Nc1ccc2c3c(cccc13)CC2 | 107%
COC(=O)c1cc(-c2cccs2)nc2ccc(Br)cc12 | 104%

Compound | displacement
O=C1/C(=C/c2ccco2)SC(=S)N1c1cccc(C(F)(F)F)c1 | 15.4%
O=C1C(=O)N(c2ccccc2Br)C(=O)N1c1cccc(Cl)c1 | 5.7%
CC(C)(C)NC(=O)c1cccc(C(=O)Nc2cccc(O)c2)c1 | -3.2%
Cc1cccc(C(=O)O/N=C(\N)c2ccncc2)c1 | 8.5%
CCOc1ccc(N2C(=O)S/C(=C\c3ccc(C)o3)C2=O)cc1 | 108%
O=C(Nc1ccc(F)cc1)c1ccco1 | 12.9%
C(=C\c1ccco1)/C=N/Nc1nnc2c(n1)[nH]c1ccccc12 | -1.8%
CCOc1ccc(-c2cc(OCC)c3c(C)oc(C)c3c(=[O+]CC)c2)cc1 | 2.4%
N#C/C(=C/c1ccc(C(=O)O)cc1)C(=O)Nc1cccc(Br)c1 | -2.2%
O=C(CC1S/C(=N\N=C\c2cccs2)NC1=O)Nc1ccc(Cl)c(Cl)c1 (centres undefined) | 7.8%
COc1cccc(NC(=O)CCCN2C(=O)c3cccc4cccc(c34)C2=O)c1 | 6.9%
O=C(Nc1c(C(=O)N2CCC(Cc3ccccc3)CC2)cnn1-c1ccccc1)c1cccc(F)c1 | 3.5%
CC1=CC(=O)C=C/C1=N\OS(=O)(=O)c1ccccc1 | 25.4%
COc1cccc(OCCn2cc(C=C3C(=O)NC(=O)NC3=O)c3ccccc32)c1 | 15.2%
C=CCn1c(SCCC)nc2sc3c(c2c1=O)CCc1ccccc1-3 | 0.4%
CCc1c(C)nc2ccc(C)cc2c1SCC(=O)O | 9.8%
O=C1c2ccccc2NC(c2ccc(-c3ccccc3[N+](=O)[O-])o2)N1c1ccccc1 (centres undefined) | 16.8%
Cc1ccc(NC2C=CS(=O)(=O)C2)cc1C (centres undefined) | 6.7%
O=C(Nc1ccc(Cl)c(Cl)c1)C(c1ccccc1)c1ccccc1 | 15.4%
CC1=C(C(=O)Nc2ccc(C)cc2)C(c2ccccc2Br)NC(=S)N1 (centres undefined) | 84.9%
N#Cc1c(N)sc2c1CCN(Cc1ccccc1)C2 | 3.4%
CCOc1ccc(N2C(=O)CC(SC(=NC)Nc3ccc4c(c3)OCO4)C2=O)cc1 (centres undefined) | -6.7%
O=C(Nc1cccc(-c2nc3cc(Cl)ccc3o2)c1)c1cccc([N+](=O)[O-])c1 | -3.3%
O=[N+]([O-])c1ccccc1/C=N/N1CCN(Cc2ccc(Cl)cc2)CC1 | -1.7%
O=C(O)CCC(=O)Nc1ccc(F)cc1 | -7.3%
CCCCOc1ccc(/C=C2\SC(=S)N(CCC(=O)OC)C2=O)cc1OC | 54.1%
CN1/C(=C\C=N\Nc2ccc([N+](=O)[O-])cc2)C(C)(C)c2ccccc21 | -4.6%
